Consider 1 compound from PubChem BioAssay AID624093 (National Center for Advancing Translational Sciences (NCATS), 2012).

The target in the test is Dual specificity tyrosine-phosphorylation-regulated kinase 1A (Homo sapiens) (UniProt Q13627). As to the kind of experiment: Confirmation Assay for Inhibitors of Dyrk1a (Kinase-Glo Assay): KU probe. Particulars: Kinase-Glo ATP luminescence. From the text: NIH Molecular Libraries Probe Production Centers Network [MLPCN] NIH Chemical Genomics Center [NCGC] MLSCN Grant: 1R03MH084827-01 PI Name: Tom Misteli NCGC Assay Overview: The CMGC group of protein kinases which includes CDK-like kinases (Clk) and Dyks are essential kinases found in all eukaryotes. Clks have been implicated to play a role in the regulation of alternative splicing; while Dyrks, in particular over expression of Dyrk1A, has been linked to diseases as Down syndrome (DS; OMIM 190685) and Alzheimer disease (AD; OMIM 104300). Among the members of the CMGC group, the Clks and the Dyrks are very closely related therefore to determine validity and selectivity of an active compound observed in the CLK4 qHTS screen (AID:1770), a bioluminescent counter-screen against Dyrk1A was developed. […]
NCGC Assay Protocol Summary: Two uL/well of substrate solution (8uM Dyrktide, 2uM ATP, 25mM Tris-HCl pH 7.5, 10mM MgCl2 , 0.5mM EGTA, 5mM cystein, 0.01% Triton X-100 final concentration) was dispensed into 1536-well assay plates (Greiner, solid white, medium-binding plates) with Aurora Discovery BioRAPTR Flying Reagent Dispenser (FRD, Beckton-Dickenson). […] The plates were spun for 30 seconds (1000 rpm) and incubated at ambient temperature for 2 minutes followed by a luminescence read using Perkin Elmer ViewLux plate reader at 3 seconds exposure time and 2x binning.

Inconclusive results are not listed. Activity calls are given as the source filed them. The call rests on the fitted dose curve; in most records, active means well fitted inhibition curve with a large enough effect; inconclusive means small, poorly fitted or top-dose-only effect; inactive means flat fitted curve, though single readings scatter.

Consider `Cc1cc(CNc2ccnc(-c3ccc4c(c3)OCO4)n2)cnc1F`, for which the Potency is 18.4 µM (active).
